This passage reports outcome and activity change, negative = cytotoxicity results from PubChem BioAssay AID720697 (Broad Institute, 2013).

Results with a measured potency or affinity are listed apart. Inconclusive results are not listed. Values without a mark were called inactive. Active and inactive are the calls of the source.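 How the source made its calls: active means signal loss with fitted half-maximal concentration at or below twice the top valid tested dose in every test run; inconclusive means runs disagree, flat 30 to 70% signal loss, or poor fit; inactive means all runs flat, opposite direction, or potency beyond limit.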

The nature of this assay: HEK293T cytotoxicity, dose response, cytotoxicity control for miR-122 modulator project, cell-based, inhibitor set, cherry-pick, set 2 (AID 720697).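 Further: 0% = median of neutral control wells and -100% = MG132 positive control wells.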 The note with it: HEK293T viability, CellTiter-Glo luminescence, 48 h; series mostly up to 26 µM.

Turning to `CCN(CC)CCNc1nc(-c2ccccc2)nnc1C(F)(F)F`, the compound was classed as inactive.
As for `COCC(=O)Nc1ccc2c(c1)C(=O)N(C)[C@@H]1CC[C@@H](CC(=O)NC3CCCC3)O[C@@H]1CO2`, the result was inactive.
On the same count and under the same terms, then `CN1C(=O)c2cc(NC(=O)c3cccc(F)c3)ccc2OC[C@H]2O[C@H](CC(=O)N3CCc4ccccc4C3)CC[C@H]21`, with “inactive”.
Same read-out and setting: then `CO[C@@H]1CN(C)C(=O)c2cc(NC(=O)Nc3ccc(Cl)c(Cl)c3)ccc2OC[C@H](C)NC[C@H]1C`, with “inactive”; and `O=C(c1cccc(F)c1)N1C[C@@H]2[C@H](c3ccccc31)[C@H](CO)N2C(=O)Cc1ccccc1`, with “inactive”.
Still for that read-out and setting: then `CCC(=O)N1[C@H](CO)[C@@H](c2ccccc2)[C@H]1CN(C(C)C)S(C)(=O)=O`, with “inactive”.
With `CN(C)CCNc1ncnc2c1sc1nc(N3CCOCC3)c3c(c12)CC(C)(C)SC3`, the compound was classed as inactive.
Same read-out and setting: the value for `C[C@@H]1CCCCO[C@@H](CN(C)CC2CCCCC2)[C@H](C)CN([C@@H](C)CO)C(=O)c2cc(NC(=O)Nc3cccc4ccccc34)ccc2O1` was “inactive”.
Regarding `CCCC(=O)Nc1ccc2c(c1)C(=O)N(C)[C@@H]1CC[C@H](CC(=O)NCCOC)O[C@H]1CO2`, the call was inactive.
Same read-out and setting: the value for `CCCNC(=O)C[C@H]1CC[C@@H]2[C@@H](COc3ccc(NC(=O)c4ccc5c(c4)OCO5)cc3C(=O)N2C)O1` was “inactive”.
Turning to `NS(=O)(=O)c1ccc(Nc2nc(-c3cccnc3)cs2)cc1`, the activity change, negative = cytotoxicity was 34% [at 6 µM].
For `O=C(COc1ccccc1F)N1CCc2ccccc2C1`, the compound was called inactive.
`CN1C(=O)c2cc(NC(=O)c3cccc(F)c3)ccc2OC[C@H]2O[C@@H](CC(=O)O)CC[C@H]21`: the compound was called inactive.
On the same count and under the same terms, the value for `C/C=C/c1ccc([C@@H]2[C@@H](CN(C)C(=O)CC)N(C(=O)NC(C)C)[C@H]2CO)cc1` was “inactive”.
Same read-out and setting: the value for `CN(C)C(=O)c1ccc(-c2ccc([C@H]3[C@@H](CO)N4CCCCN(C(=O)C5CCCC5)C[C@@H]34)cc2)cc1` was “inactive”; that for `CNC(=O)C[C@H]1CC[C@H]2[C@H](COc3ccc(NC(=O)c4cccc(F)c4)cc3C(=O)N2C)O1` was “inactive”.
Same read-out and setting: then `CCCNC(=O)C[C@@H]1CC[C@@H]2[C@@H](COc3ccc(NC(=O)Nc4ccccc4F)cc3C(=O)N2C)O1`, with “inactive”; and `C[C@H](CO)N1C[C@H](C)[C@@H](CN(C)Cc2ccc(-c3ccccc3)cc2)Oc2ncc(C#CCN(C)C)cc2C1=O`, with “inactive”; and `Cc1cccc(NC(=O)C[C@H]2CC[C@H]3[C@@H](COc4ccc(NC(=O)NC(C)C)cc4C(=O)N3C)O2)c1`, with “inactive”.
In the case of `COC(=O)C[C@@H]1CC[C@H]2[C@@H](COc3ccc(NC(=O)Nc4ccccc4C)cc3C(=O)N2C)O1`, the compound was classed as inactive.
The same measure, in the same setting: the value for `CCCC(=O)Nc1ccc2c(c1)C(=O)N(C)[C@H]1CC[C@H](CC(=O)NCCN3CCCCC3)O[C@@H]1CO2` was “inactive”.
Same read-out and setting: then `CCC(=O)N1[C@@H](CO)[C@H](c2ccccc2)[C@@H]1CN(C(C)C)S(C)(=O)=O`, with “inactive”; and `O=C(Nc1ccccc1F)N1[C@H](CO)[C@@H]2c3ccccc3NC[C@@H]21`, with “inactive”; and `CCS(=O)(=O)Nc1ccc2c(c1)C(=O)N(C)[C@@H]1CC[C@@H](CC(=O)NCCCN3CCOCC3)O[C@@H]1CO2`, with “inactive”.
In the case of `Cc1cccc(-n2ncc(Cl)c(Cl)c2=O)c1`, the activity change, negative = cytotoxicity was -3.19% [at 6 µM].
On to `O=C(c1cccnc1)N1C[C@H]2[C@@H](c3ccccc31)[C@H](CO)N2C(=O)Nc1ccccc1Cl`, for which the compound was classed as inactive.
Same read-out and setting: then `CCNC(=O)C[C@@H]1CC[C@@H]2[C@@H](COc3ccc(NC(=O)c4ccccc4)cc3C(=O)N2C)O1`, with “inactive”.
In the case of `COc1cccc(NC(=O)Nc2ccc3c(c2)C(=O)N(C)[C@@H]2CC[C@H](CC(=O)O)O[C@H]2CO3)c1`, the outcome was inactive.
Same read-out and setting: then `Cc1ccc(S(=O)(=O)Nc2ccc3c(c2)C(=O)N(C)[C@@H]2CC[C@@H](CC(=O)NCCc4ccncc4)O[C@@H]2CO3)cc1`, with “inactive”; and `C/C=C/c1ccc([C@@H]2[C@@H](CO)N(C(C)=O)[C@@H]2CN(C)C(=O)c2ccccn2)cc1`, with “inactive”; and `CCC(=O)N(C)C[C@H]1Oc2cc(C#CC3CCCCC3)ccc2S(=O)(=O)N([C@@H](C)CO)C[C@H]1C`, with “inactive”.
As for `CN1C(=O)c2cc(NC(=O)c3cccc(F)c3)ccc2OC[C@@H]2O[C@H](CC(=O)Nc3ccccc3)CC[C@H]21`, the compound was classed as inactive.
The same measure, in the same setting: then `C[C@@H]1CN([C@H](C)CO)S(=O)(=O)c2ccc(C#Cc3ccccc3F)cc2O[C@@H]1CN(C)C(=O)Cc1ccncc1`, with “inactive”.
`C[C@H]1CN([C@@H](C)CO)C(=O)c2cc(C#Cc3cccnc3)cnc2O[C@H]1CN(C)S(=O)(=O)c1ccccc1F`: the compound was classed as inactive.
The same measure, in the same setting: the value for `CC(=O)c1cccc(S(=O)(=O)NCC2CCCCC2)c1` was “inactive”; that for `c1ccc(-n2nnnc2NCCc2c[nH]c3ccccc23)cc1` was “inactive”; that for `CN1C[C@@H]2[C@H](c3ccccc31)[C@@H](CO)N2C(=O)Nc1ccccc1` was “inactive”.
In the case of `CC(=O)N1[C@H](CN(C)S(=O)(=O)c2ccccc2)[C@H](c2ccccc2)[C@@H]1CO`, the compound was called inactive.
Same read-out and setting: the value for `COCC(=O)Nc1ccc2c(c1)C(=O)N(C)[C@@H]1CC[C@@H](CC(=O)NC3CCCC3)O[C@H]1CO2` was “inactive”; that for `C/C=C/c1ccc2c(c1)O[C@H](CN(C)C(=O)Cc1cccnc1)[C@H](C)CN([C@H](C)CO)S2(=O)=O` was “inactive”; that for `COCC(=O)N(C[C@H]1[C@H](c2ccccc2)[C@@H](CO)N1C(=O)NC(C)C)C(C)C` was “inactive”.
Take `Cc1nn(C)cc1NC(=O)C[C@@H]1CC[C@H]2[C@@H](COc3ccc(NC(=O)Nc4cccc(Cl)c4)cc3C(=O)N2C)O1`: the compound was called inactive.
The same measure, in the same setting: the value for `COc1cccc(NC(=O)C[C@@H]2CC[C@@H]3[C@@H](COc4ccc(NS(=O)(=O)c5cccc(F)c5)cc4C(=O)N3C)O2)c1` was “inactive”; that for `CNC(=O)C[C@H]1CC[C@@H]2[C@H](COc3ccc(NC(=O)NC(C)C)cc3C(=O)N2C)O1` was “inactive”; that for `CCC(=O)Nc1ccc2c(c1)C(=O)N(C)[C@@H]1CC[C@H](CC(=O)NCCN3CCCCC3)O[C@H]1CO2` was “inactive”.
For the compound `CC(C)NC(=O)N1[C@H](CO)[C@@H](c2ccccc2)[C@@H]1CNC(=O)CN(C)C`, the call was inactive.
`COC(=O)C[C@H]1CC[C@H]2[C@H](COc3ccc(NC(=O)c4cccc(F)c4)cc3C(=O)N2C)O1`: the result was inactive.
On the same count and under the same terms, the value for `CCCC(=O)Nc1ccc2c(c1)C(=O)N(C)[C@@H]1CC[C@H](CC(=O)NCCN3CCCCC3)O[C@H]1CO2` was “inactive”; that for `COc1ccc(C(=O)N2C[C@H]3[C@@H](c4ccccc42)[C@@H](CO)N3C(=O)Cc2ccccn2)cc1` was “inactive”.
Still for that read-out and setting: the value for `COc1cc(-c2nnc(-c3ccco3)o2)ccc1OCc1ccccc1` was “inactive”; that for `C[C@H](CO)N1C[C@H](C)[C@@H](CN(C)CC2CCCCC2)OCCCC[C@H](C)Oc2ccc(NC(=O)Nc3cccc4ccccc34)cc2C1=O` was “inactive”; that for `O=C(c1ccccc1)N1C[C@H]2[C@@H](c3ccccc31)[C@@H](CO)N2C(=O)CN1CCOCC1` was “inactive”.
On to `CN1C(=O)c2cc(NC(=O)Nc3ccc(Cl)cc3)ccc2OC[C@@H]2O[C@@H](CC(=O)NCCN3CCCCC3)CC[C@H]21`, for which the compound was classed as inactive.
As for `C[C@H](CO)N1C[C@H](C)[C@H](CN(C)CC2CCCCC2)OCCCC[C@H](C)Oc2ccc(NC(=O)Nc3cccc4ccccc34)cc2C1=O`, the call was inactive.
On the same count and under the same terms, the value for `CCC(=O)N(C)C[C@H]1Oc2cc(C#Cc3ccccc3)ccc2S(=O)(=O)N([C@H](C)CO)C[C@H]1C` was “inactive”; that for `C[C@@H]1CN([C@@H](C)CO)S(=O)(=O)c2ccc(C3=CCCCC3)cc2O[C@@H]1CN(C)C(=O)Cc1ccncc1` was “inactive”; that for `CCCC(NS(=O)(=O)c1ccc(Br)cc1)C(=O)O` (centres undefined) was “inactive”.
Same read-out and setting: then `CO[C@H]1CN(C)C(=O)c2cc(NC(=O)Nc3ccc(Cl)c(Cl)c3)ccc2OC[C@@H](C)NC[C@@H]1C`, with “inactive”; and `CCC(=O)N(C)C[C@@H]1[C@@H](c2ccccc2)[C@H](CO)N1Cc1cccnc1`, with “inactive”; and `C/C=C/c1ccc([C@@H]2[C@H](CO)N[C@H]2CN(CC)C(=O)CN2CCOCC2)cc1`, with “inactive”.
For the compound `CN(C)CCCNC(=O)C[C@H]1CC[C@H]2[C@H](COc3ccc(NC(=O)c4cccc(F)c4)cc3C(=O)N2C)O1`, the call was inactive.
Same read-out and setting: then `COCCN(C[C@@H]1[C@@H](c2ccccc2)[C@H](CO)N1C(=O)C1CCC1)C(C)=O`, with “inactive”.
Same read-out and setting: the value for `CN1C(=O)c2cc(NC(=O)c3ccc(C(F)(F)F)cc3)ccc2OC[C@H]2O[C@H](CC(=O)O)CC[C@@H]21` was “inactive”.
Consider `C/C=C/c1ccc([C@@H]2[C@@H](CO)N(C(=O)Cc3cccnc3)[C@H]2CNC(C)=O)cc1`, for which the result was inactive.
Still for that read-out and setting: the value for `COc1ccccc1C#Cc1ccc2c(c1)O[C@H](CN(C)Cc1cccnc1)[C@H](C)CN([C@@H](C)CO)S2(=O)=O` was “inactive”; that for `C[C@@H]1CN([C@H](C)CO)S(=O)(=O)c2ccc(C3=CCCCC3)cc2O[C@@H]1CN(C)C(=O)Cc1ccncc1` was “inactive”; that for `CN1C(=O)c2cc(NC(=O)c3cccc(F)c3)ccc2OC[C@@H]2O[C@H](CC(=O)NC3CCC3)CC[C@@H]21` was “inactive”.
With `CCCNC(=O)Nc1ccc2c(c1)OC[C@@H](C)N(CCC)C[C@H](C)[C@H](OC)CN(C)C2=O`, the result was inactive.
For the compound `COc1ccc(-c2nc(NC(=O)CSc3nnc(C)s3)ns2)cc1`, the result was inactive.
In the case of `COc1ccccc1C#Cc1cnc2c(c1)C(=O)N([C@H](C)CO)C[C@H](C)[C@@H](CN(C)C(=O)c1ccc3c(c1)OCO3)O2`, the compound was called inactive.
Turning to `CN1C(=O)c2cc(NC(=O)Nc3cccc(Cl)c3)ccc2OC[C@H]2O[C@@H](CC(=O)NCCc3ccncc3)CC[C@H]21`, the compound was classed as inactive.
Still for that read-out and setting: the value for `CCCNC(=O)N1[C@H](CNC(C)=O)[C@H](c2ccc(C3=CCCC3)cc2)[C@@H]1CO` was “inactive”.
On the same count and under the same terms, then `CC(C)NC(=O)Nc1ccc2c(c1)C(=O)N(C)[C@@H]1CC[C@@H](CC(=O)NCC(F)(F)F)O[C@@H]1CO2`, with “inactive”; and `CCN(C[C@@H]1[C@@H](c2ccccc2)[C@H](CO)N1C(C)=O)C(=O)NC(C)C`, with “inactive”.
